In the library only some 2.9% were active in any assay of this set; here they are far more common.
B2AR arrestin = qHTS assay of beta-arrestin-biased ligands of beta2-adrenergic receptor; Potency, µM (series often up to 46.1 µM), usual class: activators; AID 492947, 2010; 330,000 compounds, 0.02% hits; beta-arrestin recruitment to beta2AR, cell-based reporter; Beta-2 adrenergic receptor (Homo sapiens), P07550; note: nearly all actives have a fitted effect of over 65% in size
D3 ag = qHTS of D3 Dopamine Receptor Agonist: qHTS | D(3) dopamine receptor (Homo sapiens), P35462 | D3R DiscoveRx beta-arrestin cells, luminescence, 90 min | max activation, % | 410,000 compounds, 0.58% hits | AID 652048, 2013; in the data active = max activation above about 30%
Target sequence (P35462 whole entry, looked up): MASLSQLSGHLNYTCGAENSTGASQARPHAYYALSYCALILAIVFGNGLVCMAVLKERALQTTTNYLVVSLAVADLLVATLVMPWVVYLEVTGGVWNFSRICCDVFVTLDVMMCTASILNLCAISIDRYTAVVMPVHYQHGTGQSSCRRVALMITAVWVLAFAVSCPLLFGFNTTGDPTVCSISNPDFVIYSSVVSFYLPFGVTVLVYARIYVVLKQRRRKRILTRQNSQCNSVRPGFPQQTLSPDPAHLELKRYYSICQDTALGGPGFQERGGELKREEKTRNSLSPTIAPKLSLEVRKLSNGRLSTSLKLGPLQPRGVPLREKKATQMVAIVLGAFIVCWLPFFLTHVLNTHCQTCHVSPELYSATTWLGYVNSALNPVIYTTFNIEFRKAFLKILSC
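Agonist mode: compounds and dopamine controls were applied to plated cells for 90 min at 37 degrees C after an overnight attachment at 1500 cells/well. Luminescent read-out followed 30 - 60 minutes at room temperature with DiscoveRx detection reagent.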
IDH1 R132H inh = qHTS for Inhibitors of mutant isocitrate dehydrogenase 1 (IDH1): qHTS; Isocitrate dehydrogenase [NADP] cytoplasmic (Homo sapiens), O75874; IDH1-R132H enzyme, NADPH consumption, diaphorase/resazurin fluorescence; Potency, µM (titrated, usually from 76.6 µM), actives largely listed as inhibitors; 390,000 compounds, 0.093% hits; AID 602179, 2012; note: nearly all actives have a fitted effect of over 65% in size
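IDH1-R132H (0.5 ug/mL) preincubated 30 min with compound, then NADPH (0.016 mM) and alpha-KG (2 mM) added; 80 min at RT, pH 7.5. Remaining NADPH coupled via diaphorase/resazurin to fluorescence (540/590 nm); concentration-response curves normalized to no-enzyme control.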
Integrin act MD = qHTS for Activators of Integrin-Mediated Alleviation for Muscular Dystrophy; alpha7betagal myoblasts, beta-gal FDG fluorescence, 48 h; Potency, µM (titrated, usually from 38.3 µM), most hits filed as activators; 350,000 compounds, 0.064% hits; AID 624291, 2012; note: nearly all actives have a fitted effect of over 60% in size
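Alpha7betagal+/- myoblasts (passage 13) were plated 16-24 hr, then exposed to compounds (1:260 dilution of DMSO stock) for 48 hours at 37C. After MPER lysis, β-galactosidase reporter activity was read as FDG fluorescence (ex 480/em 540) after 30 minutes.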
DRD3 antagonist = qHTS of D3 Dopamine Receptor Antagonist: qHTS | D(3) dopamine receptor (Homo sapiens), P35462 | D3R cells, DiscoveRx beta-arrestin luminescence, antagonist mode; active compounds read low | max response, negative = inhibition, % | 360,000 compounds, 2.5% hits | AID 652054, 2013; in the data active = max response below about -50%; inconclusive = no clear call, values can overlap the other calls
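Cells expressing the human receptor were seeded at 1500 cells/well, incubated overnight at 37 degrees C in 5% CO2, then exposed to library compounds with dopamine controls for 90 minutes at 37 degrees C before luminescent detection.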
Of the large screens only hits and unclear results are named; the others gave an inactive call; ! = a repeat was not active. Unless noted, calls come from the whole dose curve; as a rule, active = well fitted curve in the direction sought with a large enough effect; inconclusive = small, poorly fitted or top-dose-only effect, or another doubt; inactive = no such curve, though single readings can be large; an effect the other way counts as inactive or inconclusive.

CCOC(=O)c1cc2cc(OC)ccc2n1C1CCN(CCc2ccccc2)CC1	DRD3 antagonist -109.2 (no result: B2AR arrestin, IDH1 R132H inh, Integrin act MD)
CN1c2ccsc2C(O)=C(C(=S)Nc2ccc(F)c(Cl)c2)S1(=O)=O	DRD3 antagonist -93
NC(=O)c1ccccc1NCC(=O)c1ccc(Cl)cc1	IDH1 R132H inh 52.1µM
CCCC(=O)N1CCN(c2ccc(NC(=O)c3cc4ccccc4o3)cc2Cl)CC1	D3 ag 34.9
C=CCc1ccc(OCC(O)CN2CCc3ccccc3C2)c(OC)c1 (configuration not stated)	DRD3 antagonist -100.5
Cc1ccc(NC(=O)c2cccn2-c2nnc(N3CCCCC3)s2)cc1Cl	none (no result: B2AR arrestin, Integrin act MD, DRD3 antagonist)
CC1CCN(C(=O)c2[nH]cnc2C(=O)NCc2ccccc2)CC1	none
Cc1ccc(-n2c(-c3cc(-c4ccco4)[nH]n3)n[nH]c2=S)c(Br)c1	none
CCc1ccc(NC(=O)CN2CCc3ccccc3C2)cc1	DRD3 antagonist -65
CCCCCCOC(=O)C(C#N)c1nc2ccccc2nc1N1CCN(CC)CC1 (configuration not stated)	DRD3 antagonist -59.3
CC(C)(C)c1ccc(OCC(O)CN2CCc3ccccc3C2)cc1 (configuration not stated)	DRD3 antagonist -119.2 (no result: B2AR arrestin)
O=C1Nc2ccc(Cl)cc2C(=O)C1(F)c1ccccc1 (configuration not stated)	D3 ag 37
COc1ccccc1C(=O)NCC(=O)N=Nc1c(O)n(C(C)C)c2ccccc12	Integrin act MD 11.2µM, DRD3 antagonist -59.1
CCC/C(=N\NC(=O)c1csc(C)c1C)c1cccs1	DRD3 antagonist -51
O=C(Nc1ccc(OC(F)(F)F)cc1)C(NS(=O)(=O)c1cccc2nsnc12)c1ccccc1 (configuration not stated)	none (no result: B2AR arrestin, Integrin act MD, DRD3 antagonist)
COc1cc(OC)c(OC)cc1CN1CCc2ccccc2C1	DRD3 antagonist inconclusive
COC(=O)c1ccc(/C=C/c2ccc3cccc(OC(C)=O)c3n2)cc1	DRD3 antagonist -64.2
O=C(Nc1nc(-c2cccnc2)cs1)c1cccc([N+](=O)[O-])c1	none
COc1ccc(-c2nnc(NC(=O)c3ccc(S(=O)(=O)N4COCC4(C)C)cc3)o2)cc1	DRD3 antagonist -65
COCc1cc(C)nc(N2CCCCC2)c1C#N	none
COc1cc(NC(=O)CN2C(=O)C(c3ccc(C)cc3)=NC23CCCCC3)cc(OC)c1	none (no result: B2AR arrestin, IDH1 R132H inh, Integrin act MD, DRD3 antagonist)
CC(=O)Nc1ccn(C2COC(COC(=O)c3ccccc3)O2)c(=O)n1 (configuration not stated)	none (no result: B2AR arrestin, IDH1 R132H inh, Integrin act MD, DRD3 antagonist)
Cc1ccc(CS(=O)(=O)c2ncc(Cl)c(C(=O)Nc3ccc(OC(F)F)cc3)n2)cc1	DRD3 antagonist -63
Cc1ccc(C)c(-c2cc(C(=O)Nc3nccs3)c3ccccc3n2)c1	D3 ag 32
CCN(N=O)[C@@H](Cc1ccccc1)CN(N=O)[C@@H](Cc1ccccc1)CN(C)N=O	D3 ag 32
Cc1cccc(N2CCN(C(=O)c3ccc4c(c3)N(Cc3cccc(Cl)c3)C(=O)c3ccccc3S4=O)CC2C)c1 (configuration not stated)	none (no result: B2AR arrestin, Integrin act MD, DRD3 antagonist)
CCOC(=O)[C@H]1[C@H]2COc3ccc(C)cc3[C@@H]2N2C(=O)c3cc(OC)c(OC)cc3NC(=O)[C@@]12C	DRD3 antagonist -60
CCc1ccc(-c2cc(C)no2)cc1S(=O)(=O)NCCCN1CCN(c2ccccc2)CC1	DRD3 antagonist -77.2
O=C(C1CCCCN1S(=O)(=O)c1ccccc1[N+](=O)[O-])N1CCCC1 (configuration not stated)	DRD3 antagonist -53
Cc1cc(C)cc(-n2ccnc2SCC(=O)Nc2ccc(C)c(Cl)c2)c1	none (no result: B2AR arrestin, Integrin act MD, DRD3 antagonist)
CC1CCN(C(=O)c2[nH]cnc2C(=O)Nc2ccc(Cl)cc2)CC1	D3 ag 45
O=C(CN1CCN(c2ccc(O)cc2)CC1)Nc1ccc2c(c1)OCCO2	D3 ag 30
CN(C)c1ccc(-c2nc(-c3cccs3)c(-c3cccs3)[nH]2)cc1	none (no result: B2AR arrestin, Integrin act MD, DRD3 antagonist)
Cc1ccc(C(=O)N2CCc3cc(CNC(=O)CSc4ccccc4)ccc32)cc1	none (no result: B2AR arrestin, Integrin act MD, DRD3 antagonist)
CC(C)C[C@H](NC(=O)[C@H](CCc1ccccc1)NC(=O)CN1CCOCC1)C(=O)N[C@@H](Cc1ccccc1)C(=O)N[C@@H](CC(C)C)C(=O)[C@@]1(C)CO1	none (no result: B2AR arrestin, IDH1 R132H inh, Integrin act MD, DRD3 antagonist)
O=C1C(Cl)=C(NCCCO)C(=O)c2ccccc21	none
CCN(CC)Cc1c(C(=O)N/N=C/c2c(Cl)cccc2Cl)nnn1-c1nonc1N	D3 ag 30
COc1ccc(CCn2c(SCC(=O)Nc3cc(C)on3)nc3ccccc3c2=O)cc1OC	none
O=C(CCCc1ccccc1)Nc1ccnn1C1CCN(Cc2ccccc2)CC1	none
CC(C#Cc1ccc2c(c1)COc1c3ccccc3nn1-2)OC(C)(C)C (configuration not stated)	D3 ag 52
CCC(=O)N1CCN(c2ccc(NC(=O)c3ccc([N+](=O)[O-])o3)cc2Cl)CC1	Integrin act MD inconclusive, DRD3 antagonist inconclusive
Cn1c(-c2cccc(Br)c2)cnc1NCc1cccnc1	DRD3 antagonist -60
CCOC(=O)c1sc2nc(NC(=O)C(C)(C)C)sc2c1C	D3 ag 34.2
CCCC(=O)Nc1ccc(S(=O)(=O)Nc2cc(C)nc(C)n2)cc1	none
Cc1cc2ccccc2n1CCNC(=O)C(C)C	none
CCOC(=O)c1c(C)oc2ncnc(NCCCN3CCN(c4cc(C)ccc4C)CC3)c12	none (no result: B2AR arrestin, Integrin act MD, DRD3 antagonist)
Cc1cccnc1NC(=O)CCNS(=O)(=O)c1ccc2c(c1)c(=O)n(C)c(=O)n2C	none
CC(C)CCNC(=O)Nc1ccc2c(c1)N(C)C(=O)c1ccccc1S2	none (no result: B2AR arrestin, Integrin act MD, DRD3 antagonist)
CCCOc1ccc(CC(=O)NNC(=S)Nc2ccccc2)cc1Br	DRD3 antagonist -56.2
C#CCC(Cc1cnc2nc(N)nc(N)c2n1)c1ccc(C(=O)N[C@@H](CCC(=O)O)C(=O)O)cc1 (some centres not stated)	none (no result: B2AR arrestin, IDH1 R132H inh, Integrin act MD, DRD3 antagonist)
CCN1C(=NCc2ccc(OC)cc2)N[C@@H](c2ccccc2)C(C(=O)OC)=C1C	D3 ag 41
CCN(CC)c1ccc(NC(=O)CN(C)S(=O)(=O)c2cccc3nsnc23)c(C)c1	none (no result: B2AR arrestin, Integrin act MD, DRD3 antagonist)
O=C(O)c1ccc(N/N=C/c2c(F)cccc2Cl)cc1	Integrin act MD inconclusive
COc1ccc(NS(=O)(=O)c2cc(C(=O)N3CCN(C/C=C/c4ccccc4)CC3)ccc2C)cc1	D3 ag 49.4
Cc1ccc(-n2nc(C)c3c2OC(N)=C(C#N)C3c2ccccc2F)cc1 (configuration not stated)	DRD3 antagonist -52.0
O=C(/C=C/c1ccc(Br)cc1)c1ccc(NC2=NCCCS2)cc1	DRD3 antagonist -55.1
COc1cc(C2CC(=O)N(Cc3cccc(F)c3)c3ccccc3S2)cc(OC)c1OC (configuration not stated)	none (no result: B2AR arrestin, Integrin act MD, DRD3 antagonist)
COc1ccc(NC(=O)c2cc3c(-c4ccccc4F)nn(C)c3s2)c(OC)c1	D3 ag 41 (no result: B2AR arrestin, Integrin act MD, DRD3 antagonist)
